“And” between values parts separate entries of the source, which are not always exact repeats. Equal values may be shown once. Screen size: about 16,000 compounds; about 2,600 (16%) were called active. Roughly 20% stayed inconclusive and do not appear here. The call rests on the fitted dose curve; in most records, active means well fitted curve in the direction sought with a large enough effect; inconclusive means small, poorly fitted or top-dose-only effect, or effect the other way; inactive means no such curve, though single readings can be large or run the other way. The full list was thinned out, with actives kept by preference. Some compounds were tested as several samples or in several runs, with calls that do not always agree.
On the % scale 0 is the no-effect control and ±100 the full control effect.

Chain of Cytochrome P450 2D6 (Homo sapiens) (P10635 whole entry, looked up): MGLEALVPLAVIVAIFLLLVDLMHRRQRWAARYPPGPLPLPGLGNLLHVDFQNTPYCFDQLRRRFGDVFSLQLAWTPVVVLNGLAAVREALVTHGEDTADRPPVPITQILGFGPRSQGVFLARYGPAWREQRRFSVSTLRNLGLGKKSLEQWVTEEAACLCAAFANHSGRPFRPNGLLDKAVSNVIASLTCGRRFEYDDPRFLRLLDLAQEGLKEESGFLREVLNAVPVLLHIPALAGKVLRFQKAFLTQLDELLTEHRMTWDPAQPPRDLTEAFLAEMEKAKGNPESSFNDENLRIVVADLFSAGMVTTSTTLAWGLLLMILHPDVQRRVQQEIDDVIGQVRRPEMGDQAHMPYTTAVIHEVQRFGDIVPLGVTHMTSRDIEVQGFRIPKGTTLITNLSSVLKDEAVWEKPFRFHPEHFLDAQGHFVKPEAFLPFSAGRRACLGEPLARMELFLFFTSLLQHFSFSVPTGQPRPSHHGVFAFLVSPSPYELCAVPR

This assay concerns the target Cytochrome P450 2D6 (Homo sapiens) (UniProt P10635). Kind of assay: Cytochrome panel assay with activity outcomes. Particulars: recombinant CYP, pro-luciferin dealkylation, luminescence, p450-cyp2d6; series mostly up to 57.1 µM; activity, negative = inhibition: at the top concentration. Here is the method: The P450 gene superfamily is involved in the metabolism and clearance of xenobiotics. This assay used various human CYP P450 isozymes to measure the dealkylation of various pro-luciferin substrates to luciferin. The luciferin is then measured by luminescence after the addition of a luciferase detection reagent. Pro-luciferin substrate concentration in the assay was equal to its KM for its CYP P450 isozyme. Inhibitors and some substrates limit the production of luciferin, and decrease measured luminescence.
NCGC Assay Protocol Summary:
1, Reagent, 2 uL, Isozyme and Pro-Luciferin
2, Library compounds, 23 nl, 40 uM to 0.24 nM dilution series
3, Controls, 23 nl, Isozyme specific inhibitor
4, Reagent, 2 uL, NADPH regeneration solution
5, Incubation time, 60 min, Isozyme specific temperature
6, Reagent, 4ul, Detection reagent
7, Incubation time, 20 min, Isozyme specific temperature
8, Detection, 1 sec, ViewLux luminescent read
The luciferase-based P450-GloTM Screening Systems were obtained from Promega (Madison, WI) for CYP 1A2 (V9770), CYP 2C9 (V9790), CYP2 C19 (V9880), CYP 2D6 (V9890), and CYP 3A4 Luciferin-PPXE (V9910) and were adapted for 1,536-well microplates and an automated protocol. The control compounds furafylline for 1A2 (F124), sulfaphenazole for CYP 2C9 (S0758), ketoconazole for CYP 2C19 (K1003), quinidine for 2D6 (Q3625), and ketoconazole for 3A4 (K1003) were purchased from Sigma Aldrich (St. Louis, MO). Recombinant P450 enzymes were obtained from baculovirus constructs expressed in insect cells (BD/Gentest).
Medium-binding white solid Kalypsys plates used. Mixtures kept on ice. 1A2: 10 nM 1A2, 100 uM Luc-ME, 100 mM KPO4; 2C9: 10 nM 2C9, 100 uM Luc-H, 25 mM KPO4; 2C19: 5 nM 2C19, 10 uM Luc-H EGE, 50 mM KPO4; 2D6: 5 nM 2D6, 30 uM Luc-ME EGE, 100 mM KPO4; 3A4: 10 nM, 25 uM Luc-PPXE. All amounts are reflected in their final concentration, working concentration is 2x.
NADPH regeneration solution: 1.3 mM NADP+, 3.3 mM glucose-6-phosphate, 3.3 mM MgCl2, 0.4 U/mL glucose-6-phosphate dehydrogenase for all isozymes, 200 mM KPO4 for 3A4. Mixture prepared at RT but kept on ice during automated run.
RT incubation in auxilliary plate hotel for 1A2, 2D6, and 3A4; 37C for 2C9 and 2C19.
Keywords: P450, CYP1A2, CYP2C19, CYP2C9, CYP2D6, CYP3A4, Luciferase, MLSMR, MLSCN, NIH Roadmap, qHTS, NCGC
On to `CCN1C[C@]2(COC(=O)c3ccccc3N3C(=O)C[C@H](C)C3=O)CC[C@H](OC)[C@@]34[C@@H]5C[C@H]6[C@H](OC)[C@H]5[C@](O)(C[C@@H]6OC)[C@@](O)([C@@H](OC)[C@@H]23)[C@@H]14`, for which the “activity, negative = inhibition” value is -20.1% (inactive). On the same count and under the same terms, with `N[C@@H](CCCCP(=O)(O)O)C(=O)O` the figure was 4.27% (inactive).

The term AC50 denotes the concentration giving half of the maximal activity seen. `CC(=O)[C@@H]1CC[C@H]2[C@H]3CC[C@H]4C[C@@H](O)CC[C@]4(C)[C@@H]3CC[C@]12C`: the “activity, negative = inhibition” value is -4.86% (inactive). Still for that read-out and setting: next, `CN1CC[C@@]2(CCCN(C(=O)c3ccncc3)C2)C1`: -13.8% (inactive). Regarding `O=C(O)/C=C\c1ccc[c]([Sb](=[O])([OH])[OH])c1`, the “activity, negative = inhibition” value is -6.51% [at 11.4 µM] (inactive). Same read-out and setting: next, `O=C(Nc1ccccc1)N1CC2(CCN(C(=O)Oc3ccccc3)CC2)C1`: -0.812% (inactive).

Turning to `COc1cc([C@@H](O)CN)ccc1O`, the AC50 result was “inactive”. As to `C[C@](N)(CCP(=O)(O)O)C(=O)O`, the “activity, negative = inhibition” value was 8.58% (inactive). The same measure, in the same setting: next, `O=c1c(O)c(-c2cc(O)c(O)c(O)c2)oc2cc(O)cc(O)c12`: -10.3% [at 25.6 µM] (inactive).

For `NC(=O)CN1CCCC1=O`, the AC50 result is “inactive”. Same read-out and setting: next, `CCCN(CCC)CCc1c[nH]c2ccc(C(N)=O)cc12`: 39.8 µM (active). As to `CN1CCC2(CC1)CCN(C(=O)Oc1ccccc1)CC2`, the “activity, negative = inhibition” value is -0.504% (inactive). As for `CCC(=Nc1cc(OC)ccc1OC)c1c(O)[nH]c(=O)[nH]c1=O`, the “activity, negative = inhibition” value is -20% (inactive). Still for that read-out and setting: with `NNC(N)=O` the figure was 12.2% (inactive). As to `COc1cc(-c2ccc(=O)[nH]n2)ccc1OC(F)F`, the activity, negative = inhibition is -0.446% [at 25.6 µM] (inactive). On to `N#Cc1ccc(CN2CC[C@@]3(CCCN(C(=O)Oc4ccccc4)C3)C2)cc1`, for which the AC50 is 3.16 µM (active).

For `C[C@H]1CC[C@]2(OC1)O[C@@H]1C[C@@H]3[C@@H]4CC[C@H]5C[C@@H](O)CC[C@]5(C)[C@@H]4CC(=O)[C@@]3(C)[C@H]1[C@@H]2C`, the “activity, negative = inhibition” value was 3.5% [at 25.6 µM] (inactive). For `C[C@]12CCC3c4ccc(OCC(=O)O)cc4CCC3C1CCC2=O` (stereo partly drawn), the “activity, negative = inhibition” value is 12.6% [at 11.4 µM] (inactive). Regarding `O=C1C[C@@H](c2ccc(O)cc2)Oc2cc(O)cc(O)c21`, the activity, negative = inhibition was -8.7% [at 25.6 µM] (inactive). Regarding `COC(=O)[C@@H]1[C@@H](O)[C@@]2(O)c3c(OC)cc(OC)cc3O[C@@]2(c2ccc(OC)cc2)[C@H]1c1ccccc1`, the activity, negative = inhibition was 18.2% [at 11.4 µM] (inactive).

For `CCN1CCC[C@@H](OC(=O)C(c2ccccc2)c2ccccc2)C1`, the AC50 was 1.58 µM (active). For `O=C(O)/C=C(\CC(=O)O)C(=O)O`, the activity, negative = inhibition was -1.58% [at 11.4 µM] (inactive). Take `Oc1ccc2c3c1O[C@H]1c4[nH]c5ccccc5c4C[C@]4(O)[C@H](C2)N(CC2CC2)CC[C@@]314`: the AC50 is 2.51 µM (active) and 631 nM (active). Turning to `C[N+](C)(C)CCCCCCCCCC[N+](C)(C)C`, the “activity, negative = inhibition” value is 2.5% (inactive). On to `O=C(O)CNC(=O)[C@@H](CS)Cc1ccccc1`, for which the “activity, negative = inhibition” value was 8.35% (inactive). `C[N+]1(C)CCO[C@@](O)(c2ccc(-c3ccc([C@]4(O)C[N+](C)(C)CCO4)cc3)cc2)C1`: the “activity, negative = inhibition” value is -1.61% (inactive).

Turning to `COc1cc2c(cc1OC)[C@@]13CCN4CC5=CCO[C@H](CC(=O)O)[C@@H]([C@H]1N2)[C@H]5C[C@H]43`, the “activity, negative = inhibition” value was -8.05% [at 11.4 µM] (inactive). For `O=C1NCN(c2ccccc2)C12CCN(C[C@H]1COc3ccccc3O1)CC2`, the AC50 was 0.0631 µM (active). For `CCOP(=O)(CN(CC)CCNP(=O)(OCC)OCC)OCC`, the “activity, negative = inhibition” value is 7.73% (inactive).

`CCCN(CCC)C1Cc2cc(OC)c(OC)cc2C1`: the AC50 is 25.1 µM (active) and inactive. For the compound `Oc1ccc2c3c1O[C@@H]1c4[nH]c5c(c4C[C@@]4(O)[C@@H](C2)N(CC2CC2)CC[C@]314)C[C@]1(O)[C@@H]2Cc3ccc(O)c4c3[C@@]1(CCN2CC1CC1)[C@H]5O4`, the “activity, negative = inhibition” value was -4.66% (inactive).

As to `CN[C@H](Cc1ccccc1)c1cccc(OC)c1O`, the concentration at half-maximal activity (AC50) was 0.0398 µM (active).

With `CCCN(CCC)[C@@H]1CCc2ccc(O)cc2C1`, the AC50 was 794 nM (active) and inactive.

Turning to `c1ccc(N2CCC3(CCNCC3)CC2)nc1`, the AC50 was 1.26 µM (active).

Regarding `O=C(Nc1cccc(F)c1)N1CC2(CCN(C(=O)Oc3ccccc3)CC2)C1`, the “activity, negative = inhibition” value was -4.33% (inactive). For the compound `Cc1c2ccncc2c(C)c2c1[nH]c1ccccc12`, the half-maximal activity concentration (AC50) was 6.31 µM (active). Take `COc1ccc(OCC(=O)Nc2ccc(Cl)cc2C(=O)c2ccccc2)cc1`: the “activity, negative = inhibition” value was -2.96% (inactive). Regarding `COc1cc(OC)c(/C=C2/C(=O)Nc3ccccc32)c(OC)c1`, the “activity, negative = inhibition” value was 2.82% (inactive). On to `Cc1ccc(C(=O)C2C(=O)c3ccccc3C2=O)cc1`, for which the “activity, negative = inhibition” value was 3% (inactive). The same measure, in the same setting: with `N#CCCCC[N+]12CN3CN(CN(C3)C1)C2` the figure was 1.51% [at 11.4 µM] (inactive); with `Cc1ccc(OP(=O)(Oc2ccc(C)cc2)N2C=Cc3ccccc3[C@H]2C#N)cc1`, -6.26% [at 11.4 µM] (inactive).

Consider `CC(=O)OC1=CC2=CC[C@H]3[C@H]4CCC(=O)[C@@]4(C)CC(=O)[C@]3(S)[C@]2(C)CC1`, for which the “activity, negative = inhibition” value is 0.557% [at 11.4 µM] (inactive). For the compound `CC(C)CN1CC2(CCN(C(=O)Oc3ccccc3)CC2)C1`, the “activity, negative = inhibition” value was 11.2% (inactive).
